Structures are written as SMILES. Compounds without any hit were thinned out: in the full panel of roughly 83,000, 20% have a hit.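 Single-dose data. Exposure time 48 hours. Values below 10 considered active.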 Unmarked numbers belong to inactive results. Calls of active or inactive are those of the source.

In this assay the test system is UACC-62 melanoma. The assay is described as follows: NCI-60 one-dose screen, 48 h (100 = growth as untreated, 0 = no growth, -100 = all killed). To be noted: 10 µM.
For the molecule `COc1cc2c3c(n(CCCNC(C)C)c(=O)c2cc1OC)-c1nc2c(cc1C3=O)OCO2`, the growth was 22%.

For `COc1ccc2cc([C@H](C)C(=O)NCc3ccccc3)ccc2c1`, the growth is 22.1%. Under `O=C(Cn1nc(-c2ccccc2)ccc1=O)NNC(=S)NC1CCCCC1` stands 96.2%; under `CN1CCCN(Cc2ccc(C(=O)Nc3cccc(Nc4ccc5cc(O)ccc5n4)c3)cc2C(F)(F)F)CC1`, 88.1%; under `O=C1Nc2cc(Cl)ccc2/C1=C/c1cccc(OCc2ccccc2)c1`, -32.6% (active). The result for `C/C(=C\CC/C=C(\C)CC/C=C(\C)CC[C@@H](O)C(C)(C)O)CC/C=C(\C)CC[C@@H](O)C(C)(C)O` reads 46.2%. Under `O=C(c1ccc([N+](=O)[O-])c([N+](=O)[O-])c1O)n1[nH]c(=O)c2ccccc2c1=O` stands 60.3%; under `O=C(O)CCCCCCCCCCN1C(=O)/C(=C/c2cnc(-c3ccc(Cl)cc3)s2)SC1=S`, 0.545% (active). Regarding `O=C1Nc2ccc(F)cc2/C1=C/c1cccc(OCc2ccccc2)c1`, the growth is 16.5%. The result for `COc1ccc(-c2nc(S(=O)(=O)c3ccccc3)c(S(C)(=O)=O)o2)cc1` reads 33.5%; that for `COc1ccc(C(=O)NC(=S)N2CCN(c3ncnc4c3cnn4-c3ccccc3)CC2)cc1`, 40.8%; that for `C=CC(=O)Nc1nc(-c2cccc(NS(=O)(=O)c3cccc4c(N(C)C)cccc34)c2)cs1`, -86.8% (active). Under `Cc1cc(=O)oc2cc(OCCCCOc3ccc(/C=C/C(=O)Nc4cccc(Cl)c4)cc3)ccc12` stands 75.3%. On to `COc1ccccc1C(=O)NNC(=O)CSc1nc2c(c(=O)[nH]1)CCCC2`, for which the growth was 95.2%.

Consider `NC1=NC(c2ccccc2Cl)N=C(Nc2nn[nH]n2)N1` (configuration not stated), for which the growth is 94.1%. With `COc1ccc2nc(Cl)c(-c3cc(-c4ccccc4)nc(=O)[nH]3)cc2c1`, the growth is 66.8%. Turning to `O=c1[nH]n(C(=S)N/N=C/c2ccc(F)cc2)c(=O)c2ccccc12`, the growth was 44.7%. With `O=C(CS(=O)(=O)c1oc(-c2ccc(Cl)cc2)nc1S(=O)(=O)c1ccccc1)N1CCCC1`, the growth is 47.5%. Under `O=C1Nc2cc(Cl)ccc2/C1=C/c1cccc(OCc2ccc(Br)cc2F)c1` stands 8.35% (active).

Take `Cc1nc2c(cnn2-c2ccccc2)c(=O)n1-c1ccc(NC(=O)c2ccc(F)cc2)cc1`: the growth is 63.1%. The result for `S=c1nc(-c2ccccc2)cc(-c2cc3ccccc3nc2Cl)[nH]1` reads 43.8%; that for `Cc1ccc(C(=O)Nc2ccc(-n3c(C)nc4c(cnn4-c4ccccc4)c3=O)cc2)cc1`, 60.8%; that for `Cc1cc(C)nc(NS(=O)(=O)c2ccc(N/C(N)=N/c3nccc(-c4cccs4)n3)cc2)n1`, 96.3%. The result for `COc1ccc(CN2[C@H](C(=O)NCc3ccc(C(=O)NO)cc3)Cc3c([nH]c4ccccc34)[C@H]2C2CC2)cc1` reads 20.9%; that for `O=C1Nc2ccc(Cl)cc2/C1=C/c1cccc(OCc2ccccc2)c1`, 26.3%; that for `O=C(Cn1cc(CSc2nnc3oc4ccccc4n23)nn1)Nc1ccc(Br)cc1`, 49.8%. The result for `CCN1CCN(c2ccc(NC(=O)Nc3ccc(-c4cc(C(=O)NC)c5ncccc5n4)cc3)cc2C(F)(F)F)CC1` reads -99% (active).

With `COc1ccc(-c2nc(S(=O)(=O)c3ccc(C)cc3)c(S(=O)(=O)CC(=O)N(C)Cc3ccccc3)o2)cc1`, the growth was 46.7%. The result for `COC[C@@H](CC(C)C)N=C1NC(=O)/C(=C/c2ccc3ncsc3c2)N1` reads 1.43% (active). The result for `CC(C)Sc1nc(NC2CC2)c(C#N)c(-c2ccccc2)n1` reads 87.1%.

For the molecule `CCOC(=O)N/C(=C1/OCCN1C)[P+](c1ccccc1)(c1ccccc1)c1ccccc1`, the growth is 51%. Under `CS(=O)(=O)Nc1ccc(-c2ccc3c(c2)ncn3-c2ccc(NC(=O)Nc3ccc(Cl)c(C(F)(F)F)c3)cc2)cc1` stands -85.8% (active); under `CN1CCc2c(sc3ncnc(N/N=C/c4cn(-c5ccccc5)nc4-c4ccc(Cl)cc4)c23)C1`, 9.22% (active).

For `CC1(c2ccccc2)NC(=O)N(CC(=O)Nc2ccc(C(=O)/C=C/c3ccc(Br)cc3)cc2)C1=O` (configuration not stated), the growth is 27.2%. The result for `O=C(CN1CCN(c2ncnc3c2cnn3-c2ccccc2)CC1)Nc1nncs1` reads 17.4%; that for `COc1ccc(C=CC(=O)c2ccc(-n3c(C)nc4c(cnn4-c4ccccc4)c3=O)cc2)cc1`, 50%; that for `O=C(c1ccc(-n2c(=O)[nH]c3ccccc3c2=O)cc1)N1CCOCC1`, 92.9%.

The record behind these values is PubChem BioAssay (NCI).
